In the supplement of paper PMC7366291:
Structures can show the parent of a compound that is named as a salt. ± gives the standard deviation.

These compounds were tested on Danio rerio Tg(wt1b:EGFP) embryo, pronephros (assay: glomerular separation, fold change vs DMSO control; higher = glomeruli further apart (abnormal)). Conditions: 25 µM; exposure: 24-48 hpf.
Method in brief: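 Dechorionated Tg(wt1b:EGFP) zebrafish embryos were kept from 24 to 48 hpf at 28.5°C in HEPES-buffered E3 containing 0.003% PTU, 0.5% DMSO and 25 μM compound. The pronephroi were then imaged from the dorsal side in agarose-filled 96-well plates at 470 nm with 10 z-slices, and 16 reference points were placed by hand on maximum projections in Fiji so that a macro could calculate distances and angles. Values lying more than 2 SD from the mean of a feature were discarded. Every feature is given as a fold change against the mean of DMSO-treated embryos from the same day.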
Compound `Nc1nc(NC2CC2)c2ncn([C@H]3C=C[C@@H](CO)C3)c2n1` [Abacavir Sulfate] has a glomerular separation of 0.958 ± 0.35.
Work on `COc1cc(C(=O)NS(=O)(=O)c2ccccc2C)ccc1Cc1cn(C)c2ccc(NC(=O)OC3CCCC3)cc12` [Zafirlukast] yielded a glomerular separation of 0.957 ± 0.46.
With `Cn1c(=O)c2c(ncn2CC2OCCO2)n(C)c1=O` [Doxofylline] the glomerular separation was 1.55 ± 0.87.
`COc1ccnc(C[S+]([O-])c2nc3cc(OC(F)F)ccc3[nH]2)c1OC` (centres undefined) [Pantoprazole sodium] was tested, and the glomerular separation was 1.04 ± 0.33.
Compound `CCn1cc(C(=O)O)c(=O)c2ccc(C)nc21` [Nalidixic acid sodium salt] has a glomerular separation of 1.31 ± 0.59.
For `O=S(=O)(O)c1cc(O)ccc1O` [Ethamsylate], the glomerular separation was 1.12 ± 0.45.
In the case of `CN(C)CCCN1c2ccccc2CCc2ccc(Cl)cc21` [Clomipramine hydrochloride], the glomerular separation is reported as 1.18 ± 0.38.
`CC(=O)Nc1ccc(CC(=O)O)cc1` [Actarit] gave a glomerular separation of 1.05 ± 0.28.
Work on `CC/C(=C(\c1ccccc1)c1ccc(OCCN(C)C)cc1)c1ccccc1` [Tamoxifen citrate] yielded a glomerular separation of 0.968 ± 0.33.
In the case of `N=C(N)N/N=C/c1c(Cl)cccc1Cl` [Guanabenz acetate], the glomerular separation is reported as 1.12 ± 0.47.
`COc1cc2nc(N3CCN(C(=O)c4ccco4)CC3)nc(N)c2cc1OC` [Prazosin hydrochloride] gave a glomerular separation of 0.618 ± 0.16.
In the case of `CC(C)[C@H]1CC[C@H](C(=O)N[C@H](Cc2ccccc2)C(=O)O)CC1` [Nateglinide], the glomerular separation is reported as 0.985 ± 0.37.
`COc1ccc2c3c1O[C@H]1C[C@@H](O)C=C[C@@]31CCN(C)C2` [Galanthamine hydrobromide] was tested, and the glomerular separation was 1.08 ± 0.38.
`Cn1c(=O)c2c(ncn2CC(O)CO)n(C)c1=O` (centres undefined) [Diprophylline] showed a glomerular separation of 0.977 ± 0.2.
`CC(C)(Oc1ccc(C2CC2(Cl)Cl)cc1)C(=O)O` (centres undefined) [Ciprofibrate] showed a glomerular separation of 1.25 ± 0.62.
Compound `CC(C)(C)NC[C@H](O)COc1cccc2c1CCCC2=O` [(-) -Levobunolol hydrochloride] has a glomerular separation of 0.705 ± 0.17.
In the case of `CC(C)CC(=O)N[C@H](C(=O)N[C@H](C(=O)N[C@@H](CC(C)C)[C@@H](O)CC(=O)N[C@@H](C)C(=O)N[C@@H](CC(C)C)[C@@H](O)CC(=O)O)C(C)C)C(C)C` [Pepstatin A], the glomerular separation is reported as 0.947 ± 0.11.
With `N=C(N)N1CCc2ccccc2C1` [Debrisoquin sulfate] the glomerular separation was 1.02 ± 0.24.
For `CC(C)(C)NC(=O)[C@@H]1CN(Cc2cccnc2)CCN1C[C@@H](O)C[C@@H](Cc1ccccc1)C(=O)N[C@H]1c2ccccc2C[C@H]1O` [Indinavir sulfate], the glomerular separation was 1.35 ± 0.6.
With `CC(CN1c2ccccc2Sc2ccccc21)N(C)C` (centres undefined) [Promethazine hydrochloride] the glomerular separation was 0.666 ± 0.15.
`CO[C@H]1/C=C/O[C@@]2(C)Oc3c(C)c(O)c4c(c3C2=O)C2=NC3(CCN(CC(C)C)CC3)NC2=C(NC(=O)/C(C)=C\C=C\[C@H](C)[C@H](O)[C@@H](C)[C@@H](O)[C@@H](C)[C@H](OC(C)=O)[C@@H]1C)C4=O` [Rifabutin] was tested, and the glomerular separation was 1.4 ± 0.24.
`CC(C)(C)NCC(O)COc1cccc2c1CCC(=O)N2` (centres undefined) [Carteolol hydrochloride] showed a glomerular separation of 1.21 ± 0.32.
Compound `C=C(CC)C(=O)c1ccc(OCC(=O)O)c(Cl)c1Cl` [Ethacrynic acid] has a glomerular separation of 1.05 ± 0.28.
With `CCN(CC)CCNC(=O)c1ccc(N)cc1` [Procainamide hydrochloride] the glomerular separation was 0.95 ± 0.48.
With `CC[C@H](C)[C@H](N)C1=N[C@H](C(=O)N[C@@H](CC(C)C)C(=O)N[C@H](CCC(=O)O)C(=O)N[C@H](C(=O)N[C@H]2CCCCNC(=O)[C@H](CC(N)=O)NC(=O)[C@@H](CC(=O)O)NC(=O)[C@H](Cc3cnc[nH]3)NC(=O)[C@@H](Cc3ccccc3)NC(=O)[C@H]([C@@H](C)CC)NC(=O)[C@@H](CCCN)NC2=O)[C@@H](C)CC)CS1` [Bacitracin] the glomerular separation was 0.822 ± 0.28.
`O=C1Cc2cc(CCN3CCN(c4nsc5ccccc45)CC3)c(Cl)cc2N1` [Ziprasidone  Hydrochloride] was tested, and the glomerular separation was 1.5 ± 0.53.
For `C[C@@H]1[C@H](O)[C@@H](C)/C=C/C=C/C=C/C=C/C=C/C=C/C=C/[C@H](O[C@@H]2O[C@H](C)[C@@H](O)[C@H](N)[C@@H]2O)C[C@@H]2O[C@](O)(C[C@@H](O)C[C@@H](O)[C@H](O)CC[C@@H](O)C[C@@H](O)CC(=O)O[C@H]1C)C[C@H](O)[C@H]2C(=O)O` [Amphotericin B], the glomerular separation was 3.69 ± 2.9.
`C[N+](C)(C)CCCCCC[N+](C)(C)C` [Hexamethonium dibromide dihydrate] showed a glomerular separation of 0.932 ± 0.3.
Compound `NCCCC[C@H](N[C@@H](CCc1ccccc1)C(=O)O)C(=O)N1CCC[C@H]1C(=O)O` [Lisinopril] has a glomerular separation of 1.16 ± 0.32.
